According to PubChem BioAssay (Tox21):
Records with an inconclusive call do not appear. Unmarked numbers belong to inactive results. Calls of active or inactive are those of the source. The call rests on the fitted dose curve. Positions of bridges follow the written chain, without caps; N, C: chain ends. Non-standard residues stand in square brackets, D forms with d. Residues, ends and D or L forms follow the SMILES beside them. *: point of attachment. X1 = CC[C@@H](C)[C@@H](N)C1=N[C@H](C(=O)*)CS1; d(aIle) = CC[C@H](C)[C@@H](N)C(=O)O; dOrn = NCCC[C@@H](N)C(=O)O

Each molecule was assayed against Estrogen receptor (Homo sapiens) (UniProt P03372) (assay: qHTS assay to identify small molecule agonists of the estrogen receptor alpha (ER-alpha) signaling pathway (AID 743075;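 further: HEK293 GripTite cells with ER-alpha and UAS-driven beta-lactamase reporter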)). Conditions: HEK293 ER-alpha-UAS-bla, beta-lactamase FRET ratio, 18 h; series mostly up to 70.1 µM; activation: at the top concentration.
On the % scale 0 is the no-effect control and ±100 the full control effect.

Estrogen receptor (Homo sapiens), sequence (P03372 whole entry, looked up): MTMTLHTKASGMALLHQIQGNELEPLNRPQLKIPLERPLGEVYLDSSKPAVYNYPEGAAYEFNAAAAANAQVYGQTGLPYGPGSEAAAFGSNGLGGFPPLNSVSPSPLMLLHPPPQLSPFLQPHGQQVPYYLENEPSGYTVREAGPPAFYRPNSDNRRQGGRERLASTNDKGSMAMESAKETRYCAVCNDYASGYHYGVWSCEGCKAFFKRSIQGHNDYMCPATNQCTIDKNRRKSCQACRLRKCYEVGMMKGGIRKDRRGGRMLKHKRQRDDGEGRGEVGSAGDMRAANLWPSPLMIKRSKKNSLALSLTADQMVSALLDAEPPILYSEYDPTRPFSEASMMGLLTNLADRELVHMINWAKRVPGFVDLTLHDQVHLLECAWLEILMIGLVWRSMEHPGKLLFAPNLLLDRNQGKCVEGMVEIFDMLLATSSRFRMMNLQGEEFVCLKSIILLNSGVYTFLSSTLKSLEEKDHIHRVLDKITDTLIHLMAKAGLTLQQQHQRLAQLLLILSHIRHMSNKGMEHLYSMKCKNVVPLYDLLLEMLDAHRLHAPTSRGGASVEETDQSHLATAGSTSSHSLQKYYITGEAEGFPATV

| Structure (SMILES) | activation | Potency |
| --- | --- | --- |
| C/C(=C\C(=O)OCCCCCCCCC(=O)O)C[C@@H]1OC[C@H](C[C@@H]2O[C@H]2[C@@H](C)[C@H](C)O)[C@@H](O)[C@H]1O | -2.52% |  |
| CC(C)[C@H](NC(=O)[C@H](CC(=O)O)NC(=O)[C@H](CCCCN)NC(=O)[C@@H](N)CCCN=C(N)N)C(=O)N[C@@H](Cc1ccc(O)cc1)C(=O)O (H-RKDVY-OH) | -1.62% |  |
| NC(=O)[C@@H]1CCCN1C(=O)[C@H](Cc1cnc[nH]1)NC(=O)[C@@H]1CCC(=O)N1 | -0.97% |  |
| CC[C@H]1OC(=O)[C@H](C)C(=O)[C@H](C)[C@@H](O[C@@H]2O[C@H](C)C[C@H](N(C)C)[C@H]2O)[C@](C)(OC)C[C@@H](C)C(=O)[C@H](C)[C@H]2N(CCCCn3cnc(-c4cccnc4)c3)C(=O)O[C@]12C |  | inactive |
| C[N+](C)(C)CCOP(=O)(O)OP(=O)([O-])OC[C@H]1O[C@@H](n2ccc(N)nc2=O)[C@H](O)[C@@H]1O |  | inactive |
| Cc1cnc(C(=O)O)c[n+]1[O-] |  | inactive |
| C=CC1=C(C(=O)O)N2C(=O)[C@@H](NC(=O)/C(=N/OCC(=O)O)c3csc(N)n3)[C@H]2SC1 (stereo in doubt) | 1.68% [at 32.9 µM] |  |
| O=P(O)(O)C(O)(Cn1ccnc1)P(=O)(O)O | -0.373% |  |
| C=CC[N+]1([C@H]2C[C@H]3[C@@H]4CC[C@H]5C[C@H](O)[C@@H](N6CCOCC6)C[C@]5(C)[C@H]4CC[C@]3(C)[C@H]2OC(C)=O)CCCC1 | 5.71% |  |
| CC[C@@H](C)[C@@H](N)C1=N[C@H](C(=O)N[C@@H](CC(C)C)C(=O)N[C@@H](CCC(=O)O)C(=O)N[C@@H](C(=O)N[C@@H]2CCCCNC(=O)[C@@H](CC(N)=O)NC(=O)[C@@H](CC(=O)O)NC(=O)[C@@H](Cc3cnc[nH]3)NC(=O)[C@@H](Cc3ccccc3)NC(=O)[C@@H]([C@H](C)CC)NC(=O)[C@@H](CCCN)NC2=O)[C@@H](C)CC)CS1 (X1-LE[d(aIle)][dK][dOrn][dI][dF][dH][dD][dN]; lactam 4-C) |  | inactive |
